High-throughput results as filed in PubChem.
DT40 TDP1 no CPT: qHTS for Inhibitors of human tyrosyl-DNA phosphodiesterase 1 (TDP1): qHTS in cells in absence of CPT; DT40 Tdp1-/- hTDP1 cells, no CPT, ATP luminescence, 48 h; Potency, µM (doses to about 46.2 µM), for the others: at the highest dose activity change, negative = growth inhibition, most hits filed as inhibitors; 420,000 tested, 15% active; AID 686978, 2013; also: potency is read from the fitted curve at half-maximal effect; % is scaled to controls: 0 for no effect and ±100 for the full control effect; nearly all actives have a fitted effect of over 55% in size
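Chicken DT40 Tdp1-/- cells complemented with human TDP1, screened without camptothecin (DMSO vehicle only), 400 cells/well. Compounds pin-transferred, cells incubated at 37 °C for at least 48 hr. Growth read as ATP-dependent luminescence (CellTiter-Glo, 30 min at RT).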
D3 ag: agonists of human D3 dopamine receptor; P35462; D3R DiscoveRx beta-arrestin cells, luminescence, 90 min; max activation, %; 410,000 tested, 0.58% active; AID 652048; in the data active = max activation above about 30%; also: 0% is about no effect
Target sequence (P35462 whole entry, looked up): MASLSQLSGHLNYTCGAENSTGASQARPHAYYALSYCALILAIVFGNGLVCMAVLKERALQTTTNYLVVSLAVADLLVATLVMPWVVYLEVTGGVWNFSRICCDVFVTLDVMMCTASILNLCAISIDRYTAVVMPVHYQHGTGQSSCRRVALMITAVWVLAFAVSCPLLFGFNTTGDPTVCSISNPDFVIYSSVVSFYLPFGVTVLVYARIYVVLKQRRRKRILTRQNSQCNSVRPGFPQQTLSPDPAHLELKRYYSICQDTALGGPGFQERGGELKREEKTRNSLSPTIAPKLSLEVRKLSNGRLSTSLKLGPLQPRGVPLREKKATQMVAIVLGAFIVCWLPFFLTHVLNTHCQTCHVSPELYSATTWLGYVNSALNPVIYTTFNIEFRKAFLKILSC
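Agonist mode: compounds and dopamine controls were applied to plated cells for 90 min at 37 degrees C after an overnight attachment at 1500 cells/well. Luminescent read-out followed 30 - 60 minutes at room temperature with DiscoveRx detection reagent.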
IL-1B inflam inh: inflammasome signaling inhibition, IL-1 beta readout. THP-1 LPS/ATP IL-1B secretion, AlphaLISA, 16 h; stronger effect = lower value. activity change, % at 57.5 µM. 360,000 tested, 4.7% active; in the data active = activity change below about -50%; inconclusive = mostly about -30% to -49%; also: % is scaled to controls: 0 for no effect and ±100 for the full control effect
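Secreted IL-1B measured by AlphaLISA bead assay after 16 h compound exposure of THP-1 cells; compounds (final up to 57.5 uM) added 1 h before LPS (250 ng/mL) and ATP (1.25 mM) stimulation; lower signal means less secretion.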
TDP1 cell CPT: growth inhibition of DT40 Tdp1-/-;hTDP1 cells with camptothecin (screen for TDP1 inhibitors). chicken DT40 Tdp1-/-;hTDP1 cells + 20 nM CPT, ATP luminescence, 48 h. Potency, µM (titrated, usually from 46.2 µM), without a hit: at the highest dose activity change, negative = growth inhibition, hits mostly inhibitors. 420,000 tested, 12% active. AID 686979; also: potency is read from the fitted curve at half-maximal effect; % is scaled to controls: 0 for no effect and ±100 for the full control effect; nearly all actives have a fitted effect of over 55% in size
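Chicken DT40 Tdp1-/- cells stably complemented with human TDP1 were seeded at 400 cells/well in medium containing 20 nM camptothecin, exposed to pin-transferred compounds, and grown at 37 °C for at least 48 hr. Viability was read as ATP luminescence.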
ClpP mod: qHTS Assay for Activators of ClpP; 340,000 tested, 1.9% active; Potency, µM (highest dose often 57.5 µM), inactives show at the highest dose activity change, negative = active; purified B. subtilis ClpP, FRET peptide cleavage, 20 min; AID 651965, 2013; ATP-dependent Clp protease proteolytic subunit (Bacillus subtilis (strain 168)), P80244; active = well fitted falling curve with a large enough effect; inconclusive = small, poorly fitted or top-dose-only effect; inactive = no such curve, though single readings can be large or run the other way; also: potency is read from the fitted curve at half-maximal effect; the source files actives as falling curves though it sought activators and does not explain the sign; nearly all actives have a fitted effect of over 65% in size
Target sequence (P80244 whole entry, looked up): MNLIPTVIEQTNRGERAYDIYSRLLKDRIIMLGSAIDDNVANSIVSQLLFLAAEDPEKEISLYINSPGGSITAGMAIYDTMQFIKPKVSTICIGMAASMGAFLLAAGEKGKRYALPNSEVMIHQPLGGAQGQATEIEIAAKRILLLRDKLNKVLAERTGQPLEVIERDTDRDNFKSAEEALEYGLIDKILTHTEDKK
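Buffer: 100 mM Tris/HCl pH8, 100 mM KCl, 0.05% low protease BSA, 2.5% glycerol, 0.01% Tween-20. ClpP 10 microg/mL final; 20 min RT; delta FRET normalized to ADEP and DMSO controls.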
DRD3 antagonist: antagonists of human D3 dopamine receptor; AID 652054; 360,000 tested, 2.5% active; P35462; max response, negative = inhibition, %; D3R cells, DiscoveRx beta-arrestin luminescence, antagonist mode; stronger effect = lower value; in the data active = max response below about -50%; inconclusive = no clear call, values can overlap the other calls; also: % is scaled to controls: 0 for no effect and ±100 for the full control effect
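Cells plated overnight at 1500 cells/well, then exposed to library compounds with dopamine controls for 90 minutes at 37 degrees C. DiscoveRx reagent added for 30–60 minutes at room temperature; luminescence read, quantitative HTS format.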
* marks the source's active call; other numbers are inactive results; u = inconclusive; x = not tested or not shown. Most compounds without a hit are left out; they make up all but 21% or so of the library. Unless noted, calls follow the shape of the dose curve; as a rule, active = well fitted inhibition curve with a large enough effect; inconclusive = small, poorly fitted or top-dose-only effect; inactive = flat fitted curve, though single readings scatter.

SMILES | DT40 TDP1 no CPT | D3 ag | IL-1B inflam inh | TDP1 cell CPT | ClpP mod | DRD3 antagonist
Cc1cc(C)c(C(=O)N2CCCC(CNC(=O)C3(c4ccc(Cl)cc4)CC3)C2)c(=O)[nH]1 (stereo unspecified) | 4.2% | -3.7 | 7.6 | 4.5% | -4.8% | 0.7
CCCCC(c1nnnn1CC1CCCO1)N1CCN(c2nc3ccccc3s2)CC1 (stereo unspecified) | u | -11.3 | -12.1 | 23.1µM* | 1.8% | -24.6
COc1ccc(NC(=O)c2ccc3c(c2)CCN3S(=O)(=O)c2ccccc2)cc1 | u | 0.8 | -56.1* | u | -9.9% | 7.5
O=C(CCc1ccccc1Cl)Nc1cc(S(=O)(=O)N2CCOCC2)ccc1N1CCCC1 | 18.4µM* | -3.4 | -13.1 | 14.6µM* | x | -9.2
CCOC(=O)c1c(C)[nH]c(CCC(=O)NCc2cc(OC)c(OC)c(OC)c2)c1C | u | 8.1 | x | u | 0.6% | x
CCOC(=O)c1c(C)[nH]c(C(=O)OC(C)C(=O)NCc2ccccc2)c1C (stereo unspecified) | -15.9% | -3.1 | -9.1 | u | -1.3% | -15.3
O=C(NCCn1ccc2ccccc21)c1ccc(S(=O)(=O)N2CCCCC2)cc1 | 23.1µM* | 0.5 | 19.9 | u | 0.6% | -14.5
COCCn1cnc2c(c1=O)c1nc3ccccc3nc1n2/N=C/c1cccc(OC)c1 | 11.6µM* | 24.6 | -0.3 | 13µM* | x | 28.5
COc1ccc(-c2nc3cc(C)c(Br)c(C)n3c2CC2CCCCC2)cc1OC | u | 8.2 | 17.0 | 2.4% | -5.9% | 22.5
CC(C)c1c(C(=O)Nc2ccccc2)c(-c2ccccc2)c(-c2ccc(F)cc2)n1CC[C@@H](O)C[C@@H](O)CC(=O)O | 15µM* | -6.8 | x | u | x | x
COCCCNC(=O)c1c[nH]c2ccc(S(=O)(=O)N3CCc4ccccc43)cc2c1=O | u | 1.6 | -2.4 | -29.3% | x | 7.6
CCOC(=O)c1nnn(-c2nonc2-n2cccc2)c1C | -17.4% | 8.1 | 2.6 | -13.9% | 1.1% | 0.0
CCCCCC1CCNCC1 | 8.91µM* | x | x | 6.31µM* | -21.0% | x
COc1ccc(NC(=S)N2CCN(c3ncccn3)CC2)c(OC)c1 | -12.7% | 3.4 | 9.2 | 1.5% | -3.2% | -6.0
NS(=O)(=O)c1ccc(CCNC(=O)c2cnc(Cl)c(Cl)c2)cc1 | -22.3% | -8.2 | 11.0 | -12.8% | x | -16.4
Cc1cccc(N2CCN(C(=O)Cn3cnc4c3c(=O)n(C)c(=O)n4C)CC2)c1C | 18.4µM* | 5.9 | 34.5 | 23.1µM* | -1.8% | 11.5
CC1Cc2ccccc2N1C(=O)CCn1cccn1 (stereo unspecified) | u | -0.8 | 14.9 | -2.6% | -2.9% | -23.3
COc1ccccc1N1CCN(c2cc(=O)n(Cc3ccc(F)cc3)c(=O)[nH]2)CC1 | 4.61µM* | -5.1 | 32.4 | 3.66µM* | -2.0% | 3.7
COc1ccc(OCc2ccc(-c3nc(C#N)c(NC(C)c4ccccc4)o3)o2)cc1 (stereo unspecified) | -15.3% | -4.4 | x | -11.2% | u | x
Cc1cc(C)c(C#N)c(SCC(=O)c2cccs2)n1 | u | 2.2 | -98.5* | -23.2% | -0.5% | u
Cc1ccc(C)c(NC(=O)CCCN2C(=O)COc3ccc(C)cc32)c1 | u | -9.4 | x | u | 0.9% | x
CN(Cc1nc(-c2ccc(Cl)cc2)no1)S(=O)(=O)c1ccccc1 | u | -11.2 | x | u | 0.5% | x
COc1ccccc1NC(=O)N1CCCC(CNC(=O)c2ccccc2Cl)C1 (stereo unspecified) | 16.8% | 1.6 | 1.0 | -2.4% | -3.0% | -2.4
CCN(CC(=O)N1CCN(c2ccccc2)CC1)S(=O)(=O)c1ccc(C)cc1 | 13µM* | 0.4 | -8.7 | u | 1.6% | 1.8
Cc1ccc(C(=O)N/C(=C\c2cn(S(=O)(=O)N(C)C)c3ccccc23)C(=O)NCCCN2CCOCC2)cc1 | u | 6.9 | -13.6 | u | -5.5% | -1.1
SMILES | DT40 TDP1 no CPT | D3 ag | IL-1B inflam inh | TDP1 cell CPT | ClpP mod | DRD3 antagonist
CCn1c(SCC(=O)NC2CCCCC2)nnc1-c1ccco1 | 6.8% | 2.9 | 12.6 | 2.2% | x | 0.4
COc1ccccc1-c1cc(C(=O)N/N=C/C=C/c2ccccc2[N+](=O)[O-])c2ccccc2n1 | 20.6µM* | -1.7 | -50.8* | 18.4µM* | 0.2% | 17.9
COc1cc(OC)cc(C(=O)OC(C)C(=O)NC2CCCc3ccccc32)c1 (stereo unspecified) | 6.9% | 2.8 | -0.4 | -24.5% | -4.2% | 7.6
C[C@]12c3[nH]c4ccc(Cl)cc4c3CCN1C(=O)[C@@H](CC(=O)NCCN1CCOCC1)C[C@@H]2C(=O)N1CCCCC1 | 16.4µM* | -16.3 | -22.3 | u | 0.2% | -4.7
CCc1c(C)nc2c(-c3ccccc3)c(-c3ccccc3)[nH]n2c1=O | 2.06µM* | -1.3 | 12.9 | 2.31µM* | -12.3% | -1.0
Cc1ccc(C)c(C(=O)COC(=O)c2ccc(C)c(S(=O)(=O)N3CCOCC3)c2)c1 | u | 8.8 | 2.2 | u | -1.4% | 7.0
Cc1ccccc1C(=O)Nc1cccc(NC(=S)NC(=O)c2cccs2)c1 | u | -1.4 | -24.2 | -28.2% | -1.4% | -11.1
Cn1ccc2c(OCC(=O)Nc3cc(C(F)(F)F)ccc3Cl)cccc2c1=O | 14.6µM* | 25.0 | x | 25.9µM* | -12.2% | x
C=CCn1c2ccccc2c2nnc(SCC(N)=O)nc21 | 6.8% | 7.2 | 4.1 | -9.3% | -0.9% | 5.2
CCOC(=O)C1=C(COC(=O)CCS(=O)(=O)c2ccc(C)cc2)NC(=O)NC1C (stereo unspecified) | -23.9% | -15.4 | -80.1* | u | -2.7% | -25.0
COc1cc(NC(=O)Cn2c(=O)n(Cc3ccccc3OC)c(=O)c3cccnc32)cc(OC)c1 | u | -15.1 | x | -13.4% | -26.2% | x
Cc1nc2nc(SCc3c(F)cccc3Cl)nn2c(C)c1Cc1ccccc1 | 8.2µM* | -12.1 | x | 13µM* | u | x
O=C(Nc1cccc(O)c1)C1CCCN1C(=O)OCc1ccccc1 (stereo unspecified) | -30.0% | -9.6 | 17.5 | -23.0% | 28.2µM* | 0.0
CCCCC(c1nnnn1CC1CCCO1)N1CCN(c2cc(Cl)ccc2C)CC1 (stereo unspecified) | 16.4µM* | -0.3 | -11.0 | u | 4.1% | -86.2*
COc1ccc(CN(C(=O)c2snc(C(N)=O)c2N)C(C(=O)NC2CCCC2)c2cc(OC)ccc2OC)cc1 (stereo unspecified) | u | -12.9 | -15.2 | -27.9% | -0.2% | 0.2
COc1ccc(CNC(=O)[C@@H]2CC=C[C@@H]3CCN(Cc4ccc(Cl)c(Cl)c4)C(=O)[C@@H]32)cc1 | 11.2µM* | -13.9 | 0.0 | 23.1µM* | 0.8% | 0.0
NCCc1c(-c2ccccc2)n(-c2ccccc2)c2ccccc12 | u | -17.0 | -97.1* | u | x | -26.0
O=C(CCCC(=O)NN=Cc1ccccc1Cl)NN=Cc1ccccc1Cl | 16.4µM* | -11.5 | 0.0 | 16.4µM* | 1.7% | 0.0
